Screening data (PubChem BioAssay)
TDP1 cell CPT: qHTS for Inhibitors of human tyrosyl-DNA phosphodiesterase 1 (TDP1): qHTS in cells in presence of CPT; actives 12% (n = 420,000); AID 686979, 2013; Potency, µM (titrated, usually from 46.2 µM), for the others: at the top dose activity change, negative = growth inhibition, actives largely listed as inhibitors; chicken DT40 Tdp1-/-;hTDP1 cells + 20 nM CPT, ATP luminescence, 48 h; note: potency is the fitted concentration of half-maximal effect; nearly all actives have a fitted effect of over 55% in size
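Chicken DT40 Tdp1-/- cells complemented with human TDP1, 400 cells/well, exposed to compounds plus 20 nM camptothecin for at least 48 h at 37 C; viability read as ATP content by CellTiter-Glo luminescence.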
LDHA block: qHTS assay for inhibitors of human lactate dehydrogenase. purified LDHA, NADH/diaphorase-resazurin fluorescence; active compounds read low. activity change, % (values are at about 110 or 230 µM). actives 0.15% (n = 480,000); in the data active = activity change below about -30%; inconclusive = mostly about -25% to -30%;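 note: plate controls were DMSO wells for no effect and wells without enzyme for full effect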
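Human LDH5 at 2 nM final in Tris HCl pH 7.4 with 0.06 mM NADH and 0.2 mM pyruvate, reacted 5 minutes at room temperature. Remaining NADH coupled via diaphorase/resazurin; resorufin fluorescence read at 0 and 20 minutes, normalized to enzyme-free and DMSO wells.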
IL-1B inflam inh: qHTS for Inhibitors of Inflammasome Signaling: IL-1-beta AlphaLISA Primary Screen | THP-1 LPS/ATP IL-1B secretion, AlphaLISA, 16 h; active compounds read low | activity change, % at 57.5 µM | AID 743279, 2014 | actives 4.7% (n = 360,000); in the data active = activity change below about -50%; inconclusive = mostly about -30% to -49%
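THP-1 cells pretreated 1 hr with compounds (up to 57.5 uM final), then stimulated with LPS (250 ng/mL final) plus ATP (1.25 mM final); secreted IL-1B measured by AlphaLISA after 16 hr, decreased signal indicating inhibition.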
DT40 TDP1 no CPT: qHTS for Inhibitors of human tyrosyl-DNA phosphodiesterase 1 (TDP1): qHTS in cells in absence of CPT; DT40 Tdp1-/- hTDP1 cells, no CPT, ATP luminescence, 48 h; Potency, µM (titrated, usually from 46.2 µM), for the others: at the top dose activity change, negative = growth inhibition, usual class: inhibitors; actives 15% (n = 420,000); note: potency is the fitted concentration of half-maximal effect; nearly all actives have a fitted effect of over 55% in size
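DT40 Tdp1-/-;hTDP1 cells, no CPT (DMSO vehicle only), 400 cells/well; compounds pin-transferred; ≥48 hr, 37 °C; CellTiter-Glo 30 min RT dark, luminescence read.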
Gal4-VP16 FLuc: VP16 counterscreen qHTS for inhibitors of ROR gamma transcriptional activity; Drosophila S2 Gal4-VP16 UAS-luciferase, luminescence, 20 h; Potency, µM (top dose mostly 53.6 µM), for the others: at the top dose activity, negative = inhibition, actives largely listed as inhibitors; actives 3.5% (n = 310,000); AID 2546, 2010;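 note: Gal4-VP16 expression switched on by copper sulfate through the metallothionein promoter; potency is the fitted concentration of half-maximal effect; nearly all actives have a fitted effect of over 50% in size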
RORg inh: qHTS for inhibitors of ROR gamma transcriptional activity; AID 2551, 2010; Potency, µM (series often up to 53.6 µM), for inactives: top-dose activity change, negative = inhibition, most hits filed as inhibitors; actives 5.4% (n = 310,000); Drosophila S2 Gal4-RORgamma UAS-luciferase reporter, 20 h; Nuclear receptor ROR-gamma (Mus musculus), P51450; note: potency is the fitted concentration of half-maximal effect; nearly all actives have a fitted effect of over 60% in size
Target sequence (P51450 whole entry, looked up, the tested form may be a part): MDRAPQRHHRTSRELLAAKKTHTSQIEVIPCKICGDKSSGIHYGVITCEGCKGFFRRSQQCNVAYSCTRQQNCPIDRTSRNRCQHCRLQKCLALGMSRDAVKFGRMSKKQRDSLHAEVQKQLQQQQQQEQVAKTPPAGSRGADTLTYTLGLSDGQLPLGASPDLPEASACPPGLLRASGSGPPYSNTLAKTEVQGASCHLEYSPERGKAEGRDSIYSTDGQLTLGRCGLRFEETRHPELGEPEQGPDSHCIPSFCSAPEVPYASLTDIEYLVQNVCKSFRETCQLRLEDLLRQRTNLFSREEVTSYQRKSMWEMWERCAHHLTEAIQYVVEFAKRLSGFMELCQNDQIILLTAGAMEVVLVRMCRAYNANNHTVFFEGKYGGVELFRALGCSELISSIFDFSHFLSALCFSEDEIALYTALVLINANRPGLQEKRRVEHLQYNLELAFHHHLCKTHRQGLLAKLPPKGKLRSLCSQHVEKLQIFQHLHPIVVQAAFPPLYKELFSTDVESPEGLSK
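Compounds are pin-transferred onto Drosophila Schneider cells expressing a copper-inducible Gal4–ROR gamma transactivation domain fusion. After 1 hr, copper sulfate is added to 700 uM final; luciferase is read 20 hr later.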
* hit, by the source's call; ! = not confirmed by another sample; [ ] = another dose, or the depositor's remark. Rows were chosen to be rich in hits. Some 18% of all compounds tested hit in one or more screens of this group. Unless noted, calls come from the whole dose curve; as a rule, active = well fitted curve in the direction sought with a large enough effect; inconclusive = small, poorly fitted or top-dose-only effect, or another doubt; inactive = no such curve, though single readings can be large; an effect the other way counts as inactive or inconclusive. Unless noted, % is set by controls: 0 for no effect and ±100 for the full control effect.

`CC(C)C[C@H](CN)CC(=O)O` gave TDP1 cell CPT -17% and DT40 TDP1 no CPT -18%.
Screening CCCCN(C(=O)Oc1ccccc1)C1CCS(=O)(=O)C1 (stereo unspecified) returned TDP1 cell CPT 0%, LDHA block 0, IL-1B inflam inh 3, DT40 TDP1 no CPT -10%, Gal4-VP16 FLuc -9% and RORg inh inconclusive.
Screening C/C(=N/NC(N)=S)c1ccc(Cl)cc1 returned LDHA block 3.
Screening NC(=S)Nc1ccccc1 returned Gal4-VP16 FLuc 6% and RORg inh 4%.
Screening Cc1cc(-n2c(/C=C/c3ccc(Br)s3)nc3ccccc3c2=O)ccc1Br returned TDP1 cell CPT 15µM*, LDHA block -15 and DT40 TDP1 no CPT inconclusive.
For O=c1c2ccccc2[nH]c(=S)n1-c1ccc2c(c1)OCO2 the results were TDP1 cell CPT -25%, LDHA block -1, IL-1B inflam inh -4, DT40 TDP1 no CPT -3%, Gal4-VP16 FLuc 10µM* and RORg inh 2.8µM*.
For CN=C=S the results were Gal4-VP16 FLuc -8% and RORg inh -18%.
NC(=O)c1ncn([C@@H]2O[C@H](CO)[C@@H](O)[C@H]2O)n1 was read as TDP1 cell CPT 1.5µM*, LDHA block -4, IL-1B inflam inh -10, DT40 TDP1 no CPT 1µM*, Gal4-VP16 FLuc -8% and RORg inh -26%.
For O=C(Nc1ccc(Cl)cc1)Nc1nccs1 the results were TDP1 cell CPT 4.1µM*, LDHA block -5, IL-1B inflam inh 13, DT40 TDP1 no CPT 2.9µM*, Gal4-VP16 FLuc 5% and RORg inh -8%.
`COc1ccc(C(C)(C)C)cc1NC(=O)CCCn1c(=O)oc2ccccc21` gave TDP1 cell CPT -24%, LDHA block 0, IL-1B inflam inh -14, DT40 TDP1 no CPT inconclusive, Gal4-VP16 FLuc 4% and RORg inh 18%.
Screening COC(=O)C1=C(c2ccc(F)cc2OCc2ccccc2)C[C@@H]2CC[C@H]1N2C(=O)NC1CCCCC1 returned TDP1 cell CPT inconclusive, LDHA block -3, IL-1B inflam inh -21 and DT40 TDP1 no CPT inconclusive.
Screening CCCNC(=O)c1cn(Cc2ccccc2)c2ccccc12 returned LDHA block 17.
CCc1c(C(=O)OC)ncc2[nH]c3cc(OC)c(OC)cc3c12 was read as TDP1 cell CPT 8.2µM* and DT40 TDP1 no CPT 6.5µM*.
Screening C1CCN(c2nc(N/N=C3\CN4CCC3CC4)nc(N3CCCCC3)n2)CC1 returned LDHA block -12.
`C/C(=N\Nc1cccc2ccccc12)c1c(O)n(Cc2ccccc2)c(=O)[nH]c1=O` gave TDP1 cell CPT 16µM*, LDHA block 29, IL-1B inflam inh 4, DT40 TDP1 no CPT 21µM*, Gal4-VP16 FLuc -7% and RORg inh -8%.
For CCCC(C)c1nnc(NC(=O)CCS(=O)(=O)c2ccccc2)s1 (stereo unspecified) the results were TDP1 cell CPT 7.3µM*, LDHA block -7, IL-1B inflam inh -96*, DT40 TDP1 no CPT 4.1µM*, Gal4-VP16 FLuc 0% and RORg inh -8%.
For OCC[N+]12CCC(CC1)C(C(O)(c1ccccc1)c1ccccc1)C2 (stereo unspecified) the results were TDP1 cell CPT 7%, LDHA block -5, IL-1B inflam inh -17, DT40 TDP1 no CPT -1%, Gal4-VP16 FLuc -6% and RORg inh 1%.
Screening CCCC[C@@H](C)[C@@H](OC(=O)C[C@@H](CC(=O)O)C(=O)O)[C@H](C[C@@H](C)CCCCCC[C@@H](O)C[C@H](O)[C@H](C)N)OC(=O)C[C@@H](CC(=O)O)C(=O)O returned Gal4-VP16 FLuc -9% and RORg inh 0%.
O=S(=O)(O)C(F)(F)C(F)(F)C(F)(F)C(F)(F)C(F)(F)C(F)(F)C(F)(F)C(F)(F)F was read as TDP1 cell CPT -21%[92.5 µM] and DT40 TDP1 no CPT inconclusive.
Cc1cccc(N(C)S(=O)(=O)c2cc(-c3cnc(C4CC4)o3)ccc2C)c1 was read as TDP1 cell CPT 16µM*, LDHA block 0 and DT40 TDP1 no CPT 23µM*.
Cc1cc(C)c(S(=O)(=O)N2Cc3ccccc3-n3nncc3C2)c(C)c1 was read as TDP1 cell CPT 5.2µM*, LDHA block -3, IL-1B inflam inh 11 and DT40 TDP1 no CPT 2.1µM*.
`COc1ccc(C=C2C(=O)NC(=S)NC2=O)cc1OC` gave TDP1 cell CPT -9%, LDHA block 0, IL-1B inflam inh 1 and DT40 TDP1 no CPT -14%.
C[N+](C)(C)CC1CCCc2ccccc2C1=O (stereo unspecified) was read as TDP1 cell CPT 2.9µM*, LDHA block inconclusive, IL-1B inflam inh -11 and DT40 TDP1 no CPT 2.6µM*.
COC(=O)C1=C(c2cccc(OCc3ccccc3)c2)C[C@@H]2CC[C@H]1N2C(=O)NCc1ccccc1C(F)(F)F was read as TDP1 cell CPT 21µM*, LDHA block 0, IL-1B inflam inh -11 and DT40 TDP1 no CPT 23µM*.
`O=C(Nc1cccc(C(=O)Nc2cc(C(=O)Nc3ccc([S+](=O)([O-])[O-])c4cc([S+](=O)([O-])[O-])cc(SOOO)c34)ccc2F)c1)Nc1cccc(C(=O)Nc2cc(C(=O)Nc3ccc([S+](=O)([O-])[O-])c4cc([S+](=O)([O-])[O-])cc([S+](=O)([O-])[O-])c34)ccc2F)c1` gave Gal4-VP16 FLuc -3% and RORg inh 7%.
